In PubChem BioAssay (NCATS):
Inconclusive results are not listed. Unmarked numbers belong to inactive results. The source made the active and inactive calls. The call rests on the fitted dose curve; in most records, active means well fitted cell-killing curve with a large enough effect; inconclusive means small, poorly fitted or top-dose-only effect, or effect the other way; inactive means no such curve, though single readings can be large or run the other way.

Assays:
[1] = Quantitative High-Throughput drug screen in 47 multiple myeloma cell lines against the NCATS MIPE library collection: MM1S_ATCC cell viability assay (AID 1918980); further: nearly all actives have a fitted effect of over 45% in size; further: potency means the concentration at half of the fitted maximal effect
In short: (§1)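 ATP-based CellTiter-Glo luminescence after 48 h drug exposure (37 °C, 5% CO2) of 500 myeloma cells per well. DMSO-only wells set 100% viability, media-only wells 0%; MIPE 4.0 library added by pin tool.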

[2] = Quantitative High-Throughput drug screen in 47 multiple myeloma cell lines against the NCATS MIPE library collection: LP1_DSMZ cell viability assay (AID 1918982); further: nearly all actives have a fitted effect of over 35% in size; further: potency means the concentration at half of the fitted maximal effect
In short: as §1

[3] = Quantitative High-Throughput drug screen in 47 multiple myeloma cell lines against the NCATS MIPE library collection: OCIMY5_PLB cell viability assay (AID 1918988); further: nearly all actives have a fitted effect of over 65% in size; further: potency means the concentration at half of the fitted maximal effect
In short: as §1

[4] = Quantitative High-Throughput drug screen in 47 multiple myeloma cell lines against the NCATS MIPE library collection: XG6_PLB cell viability assay (AID 1919865); further: nearly all actives have a fitted effect of over 40% in size; further: potency means the concentration at half of the fitted maximal effect
In short: as §1

[5] = Quantitative High-Throughput drug screen in 47 multiple myeloma cell lines against the NCATS MIPE library collection: XG1_PLB cell viability assay (AID 1919866); further: nearly all actives have a fitted effect of over 35% in size; further: potency means the concentration at half of the fitted maximal effect
In short: as §1

[6] = Quantitative High-Throughput drug screen in 47 multiple myeloma cell lines against the NCATS MIPE library collection: VP6_DJ cell viability assay (AID 1919867); further: nearly all actives have a fitted effect of over 40% in size; further: potency means the concentration at half of the fitted maximal effect
In short: as §1

[7] = Quantitative High-Throughput drug screen in 47 multiple myeloma cell lines against the NCATS MIPE library collection: KMS28PE_JCRB cell viability assay (AID 1918983); further: nearly all actives have a fitted effect of over 35% in size; further: potency means the concentration at half of the fitted maximal effect
In short: as §1

[8] = Quantitative High-Throughput drug screen in 47 multiple myeloma cell lines against the NCATS MIPE library collection: OPM1_PLB cell viability assay (AID 1918989); further: nearly all actives have a fitted effect of over 40% in size; further: potency means the concentration at half of the fitted maximal effect
In short: as §1

[9] = Quantitative High-Throughput drug screen in 47 multiple myeloma cell lines against the NCATS MIPE library collection: SKMM1_PLB cell viability assay (AID 1919863); settings: SKMM1 myeloma viability, CellTiter-Glo ATP, 48 h; viability: stronger effect = lower value; further: nearly all actives have a fitted effect of over 35% in size; further: potency means the concentration at half of the fitted maximal effect; on viability: series mostly up to about 46 µM
In short: as §1

[10] = Quantitative High-Throughput drug screen in 47 multiple myeloma cell lines against the NCATS MIPE library collection: U266_ATCC cell viability assay (AID 1919864); further: nearly all actives have a fitted effect of over 35% in size; further: potency means the concentration at half of the fitted maximal effect
In short: as §1

[11] = Quantitative High-Throughput drug screen in 47 multiple myeloma cell lines against the NCATS MIPE library collection: UTMC2_PLB cell viability assay (AID 1919868); further: nearly all actives have a fitted effect of over 55% in size; further: potency means the concentration at half of the fitted maximal effect
In short: as §1

[12] = Quantitative High-Throughput drug screen in 47 multiple myeloma cell lines against the NCATS MIPE library collection: PE2_PLB cell viability assay (AID 1919869); further: nearly all actives have a fitted effect of over 35% in size; further: potency means the concentration at half of the fitted maximal effect
In short: as §1

[13] = Quantitative High-Throughput drug screen in 47 multiple myeloma cell lines against the NCATS MIPE library collection: OPM2_DSMZ cell viability assay (AID 1919872); further: nearly all actives have a fitted effect of over 30% in size; further: potency means the concentration at half of the fitted maximal effect
In short: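 Myeloma cell lines, 500 cells per well, exposed to MIPE 4.0 library compounds for 48 h at 37C, 5% CO2. Viability from ATP by CellTiter-Glo luminescence; normalised to DMSO (100%) and media-only (0%) wells.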

[14] = Quantitative High-Throughput drug screen in 47 multiple myeloma cell lines against the NCATS MIPE library collection: MM1R_ATCC cell viability assay (AID 1918981); further: nearly all actives have a fitted effect of over 35% in size; further: potency means the concentration at half of the fitted maximal effect
In short: as §1

[15] = Quantitative High-Throughput drug screen in 47 multiple myeloma cell lines against the NCATS MIPE library collection: L363_DSMZ cell viability assay (AID 1918984); further: nearly all actives have a fitted effect of over 40% in size; further: potency means the concentration at half of the fitted maximal effect
In short: as §1

[16] = Quantitative High-Throughput drug screen in 47 multiple myeloma cell lines against the NCATS MIPE library collection: OCIMY7_PLB cell viability assay (AID 1918987); further: potency means the concentration at half of the fitted maximal effect; nearly all actives have a fitted effect of over 65% in size
In short: as §1

[17] = Quantitative High-Throughput drug screen in 47 multiple myeloma cell lines against the NCATS MIPE library collection: PCM6_Riken cell viability assay (AID 1919870); further: nearly all actives have a fitted effect of over 30% in size; further: potency means the concentration at half of the fitted maximal effect
In short: as §1

[18] = Quantitative High-Throughput drug screen in 47 multiple myeloma cell lines against the NCATS MIPE library collection: RPMI8226_ATCC cell viability assay (AID 1919871); further: nearly all actives have a fitted effect of over 30% in size; further: potency means the concentration at half of the fitted maximal effect
In short: as §1

[19] = Quantitative High-Throughput drug screen in 47 multiple myeloma cell lines against the NCATS MIPE library collection: KMS34_JCRB cell viability assay (AID 1918985); further: nearly all actives have a fitted effect of over 40% in size
In short: as §1

Compound | Potency [1] | Potency [2] | Potency [3] | Potency [4] | Potency [5] | Potency [6] | Potency [7] | Potency [8] | viability [9] [%] | Potency [10] | Potency [11] | Potency [12] | Potency [13] | Potency [14] | Potency [15] | Potency [16] | Potency [9] | Potency [17] | Potency [18] | Potency [19]
CCc1nc(N)nc(N)c1-c1ccc(Cl)cc1 | 16.6 µM (active) | 8.33 µM (active) | inactive | inactive | 3.72 µM (active) | 3.32 µM (active) | – | – | – | – | – | – | – | – | – | – | – | – | – | –
N=C(N=C(N)N)N1CCOCC1 | 10.5 µM (active) | inactive | – | – | – | inactive | inactive | inactive | 125 | 18.7 µM (active) | inactive | inactive | inactive | – | – | – | – | – | – | –
COc1cc(Nc2c(C#N)cnc3cc(OCCCN4CCN(C)CC4)c(OC)cc23)c(Cl)cc1Cl | 29.6 µM (active) | – | 18.7 µM (active) | – | 2.96 µM (active) | 1.05 µM (active) | 18.7 µM (active) | – | – | 23.5 µM (active) | 0.526 µM (active) | 3.72 µM (active) | – | 18.7 µM (active) | 1.66 µM (active) | 0.743 µM (active) | 23.5 µM (active) | 1.87 µM (active) | – | –
CN(C)CCCC1(c2ccc(F)cc2)OCc2cc(C#N)ccc21 (stereo unspecified) | 18.7 µM (active) | inactive | 18.7 µM (active) | – | – | inactive | – | inactive | 106 | 23.5 µM (active) | inactive | inactive | inactive | – | inactive | 11.8 µM (active) | – | inactive | 18.7 µM (active) | –
COc1cc2nc(N3CCN(C(=O)C4CCCO4)CC3)nc(N)c2cc1OC (stereo unspecified) | inactive | – | – | – | – | – | inactive | inactive | – | inactive | – | inactive | inactive | inactive | 1.48 µM (active) | – | – | – | inactive | –
O=C(c1ccccc1)c1ccc2n1CCC2C(=O)O (stereo unspecified) | 1.05 µM (active) | inactive | 0.743 µM (active) | 9.35 µM (active) | 9.35 µM (active) | 9.35 µM (active) | – | 20.9 µM (active) | 105 | 3.72 µM (active) | 14.8 µM (active) | 9.35 µM (active) | inactive | 2.09 µM (active) | inactive | 7.43 µM (active) | – | 10.5 µM (active) | inactive | –
Cc1cccc(C)c1OCC(=O)N[C@@H](Cc1ccccc1)[C@@H](O)C[C@H](Cc1ccccc1)NC(=O)[C@H](C(C)C)N1CCCNC1=O | 20.9 µM (active) | – | inactive | – | 20.9 µM (active) | – | 20.9 µM (active) | 18.7 µM (active) | – | inactive | – | – | – | – | – | 11.8 µM (active) | – | – | – | –
Nc1nc(Cl)nc2c1ncn2[C@H]1C[C@H](O)[C@@H](CO)O1 | 0.59 µM (active) | inactive | – | 0.935 µM (active) | – | 3.72 µM (active) | – | – | – | – | 2.35 µM (active) | 14.8 µM (active) | inactive | 0.264 µM (active) | – | 0.001 µM (active) | – | – | inactive | –
COc1ccc2cc([C@H](C)C(=O)O)ccc2c1 | inactive | inactive | 20.9 µM (active) | inactive | – | – | – | – | 105 | inactive | 23.5 µM (active) | inactive | inactive | inactive | – | 33.2 µM (active) | – | – | inactive | inactive
Clc1ccc(C(Cn2ccnc2)OCc2ccc(Sc3ccccc3)cc2)c(Cl)c1 (stereo unspecified) | 18.7 µM (active) | 23.5 µM (active) | 26.4 µM (active) | – | 23.5 µM (active) | 20.9 µM (active) | – | – | – | inactive | 33.2 µM (active) | 20.9 µM (active) | – | 26.4 µM (active) | 20.9 µM (active) | 26.4 µM (active) | – | 18.7 µM (active) | 23.5 µM (active) | –
CC(=O)N1CCN(c2ccc(OC[C@H]3CO[C@](Cn4ccnc4)(c4ccc(Cl)cc4Cl)O3)cc2)CC1 | – | – | 18.7 µM (active) | – | 13.2 µM (active) | 11.8 µM (active) | – | – | – | – | inactive | 14.8 µM (active) | 18.7 µM (active) | 11.8 µM (active) | inactive | – | – | – | – | –
CNC[C@@H](O)[C@@H](O)[C@H](O)[C@H](O)CO | – | inactive | – | – | inactive | – | inactive | inactive | – | inactive | – | – | inactive | – | – | – | – | inactive | inactive | inactive
S=c1nc[nH]c2nc[nH]c12 | – | 10.5 µM (active) | – | 2.35 µM (active) | 1.66 µM (active) | 5.26 µM (active) | – | 1.66 µM (active) | 104 | – | 14.8 µM (active) | 4.18 µM (active) | – | 7.43 µM (active) | – | – | – | 5.9 µM (active) | – | –
COCCCN1CCC(NC(=O)c2cc(Cl)c(N)c3c2OCC3)CC1 | – | – | – | – | – | 18.7 µM (active) | inactive | – | – | inactive | – | – | inactive | – | 20.9 µM (active) | – | – | – | 18.7 µM (active) | inactive
